Test results from PubChem BioAssay AID1117361 (Southern Research Institute, 2015).
Out of some 3,600 compounds screened, about 900 (25%) were called active. The rule behind the calls is not given here. Only a sample is shown. Results with a measured potency or affinity are listed apart.

target: Protein Tat (Human immunodeficiency virus type 1 group M subtype B (isolate HXB2)) (UniProt P04608); assay: inhibitors of Tat binding to TAR RNA, dose response, counter-screen for Vif-APOBEC3G degradation inhibitor project, biochemical, fluorescence polarization, FAM-labeled TAR RNA (AID 1117361); conditions: outcome: dose series up to 100 µM unless noted; series mostly up to 100 µM; inhibition: at the top concentration

| Structure (SMILES) | outcome | inhibition |
| --- | --- | --- |
| Cc1sc2nc(SCC(=O)N3CCOCC3)[nH]c(=O)c2c1C | inactive |  |
| Cc1cc(C)cc(C(=O)N2CCC(C(N)=O)CC2)c1 |  | 6.76% (inactive) |
| O=C(CNS(=O)(=O)c1ccccc1)OCC(=O)c1ccc(OC(=O)c2ccccc2)cc1 | inactive |  |
| O=C1CCc2cc(S(=O)(=O)NC(Cc3ccccc3)C(=O)NCC3CCCO3)ccc2N1 (stereo unspecified) |  | 7.43% (inactive) |
| NC(=O)c1nsnc1-c1ccccc1O | inactive |  |
| CC1C=CC=CC=CC=CC=CC=CC=CC(OC2OC(C)C(O)C(N)C2O)CC2OC(O)(CC(O)CC(O)C(O)CCC(O)CC(O)CC(=O)OC(C)C(C)C1O)CC(O)C2C(=O)O (stereo unspecified) |  | 25.1% (inactive) |
| COc1ccc(S(=O)(=O)N(C)Cc2cccs2)cc1Br |  | 0.68% (inactive) |
| O=C(OCn1nnc2ccccc2c1=O)C1=COCCO1 |  | 0.68% (inactive) |
| CC(=O)Nc1ccc(N=Nc2ccccc2)cc1 | inactive |  |
| O=C(NCCNC(=O)c1cc(OCC(F)(F)F)ccc1OCC(F)(F)F)Nc1cccc(C(F)(F)F)c1 |  | 2.73% (inactive) |
| Cc1cc(-c2ccccc2)nc(Oc2ccc(C(C)(C)C)cc2)c1S(C)(=O)=O |  | 2.73% (inactive) |
| CCc1nnc(NC(=O)CSc2nnc(Cc3ccccc3)n2-c2ccc(OC)cc2)s1 | inactive |  |
| COc1ccc(CN2CCNC(=O)C2CC(=O)NC2CCCC2)cc1OC (stereo unspecified) |  | 11.7% (inactive) |
| COc1ccc(C(=O)NC2CC3CCCC(C2)N3CC(C)C)cc1 (stereo unspecified) |  | 5.59% [at 50 µM] (inactive) |
| C=C1Cn2c(nnc2-c2ccc(Cl)cc2)S1 |  | 3.38% (inactive) |
| Cc1ccc(C)c(OCCC(=O)Nc2ccccc2C(=O)NC2CC2)c1 | inactive |  |
| CCC1CCC2(CC1)NC(=O)N(CC(=O)Nc1ccc(OC)c(Cl)c1)C2=O (stereo unspecified) |  | 0.82% (inactive) |
| Cc1ccc2c(Cl)cc(Cl)c(OCC(=O)NCc3ccco3)c2n1 |  | 2.03% (inactive) |
| CC(C)(C)NC(=O)COC(=O)c1cc(S(=O)(=O)N2CCCCC2)ccc1N1CCOCC1 |  | 14.2% (inactive) |
| CCOCCCNC(=O)c1ccccc1Br | inactive |  |
| O=C1[C@@H]2CSCN2C(=O)CN1CCc1cccc(F)c1 | inactive |  |
| COc1ccc(C(=O)Cn2c(=N)n(C)c3ccccc32)cc1 | inactive |  |
| CCn1c(CNC(C)=O)nnc1SCC(=O)c1ccc(Br)cc1 | inactive |  |

| Structure (SMILES) | outcome | inhibition |
| --- | --- | --- |
| CCN(c1ccccc1)S(=O)(=O)c1ccc(C(=O)NNC(=O)c2ccccc2F)cc1 | inactive |  |
| CC(C)CN(C(=O)CN1CCN(S(=O)(=O)c2ccccc2)CC1)c1c(N)n(CC(C)C)c(=O)[nH]c1=O | inactive |  |
| CN(C(=O)CSc1nnc(N)s1)c1c(N)n(Cc2ccccc2)c(=O)[nH]c1=O |  | 7.43% (inactive) |
| Cc1cccc(N2CCN(CC(=O)Nc3nccs3)CC2)c1C |  | 3.38% (inactive) |
| COC(=O)CSc1nnc(CNC(=O)c2ccccc2OC)n1-c1ccc(OC)cc1 |  | 2.73% (inactive) |
| CS(=O)(=O)N1CCCC(C(=O)NCCCN2CCC(Cc3ccccc3)CC2)C1 (stereo unspecified) |  | 3.41% (inactive) |
| O=C1C2C3CC(C(Br)C3Br)C2C(=O)N1c1ccccn1 (stereo unspecified) |  | 1.35% (inactive) |
| CCOc1ccc2nc(N3CCCC(C(=O)NCCCN4CCOCC4)C3)sc2c1 (stereo unspecified) | inactive |  |
| COc1cc(OC)c2ccc(=O)oc2c1C(CCN1CCCC(C)C1)c1ccc2c(c1)OCO2 (stereo unspecified) |  | 0.82% (inactive) |
| O=C1C(Cc2ccccc2)SC(=Nc2ccccc2)N1c1ccccc1 (stereo unspecified) |  | 0.68% (inactive) |
| COc1ccc2[nH]c(C(=O)O)c(CCN3C(=O)c4cccc([N+](=O)[O-])c4C3=O)c2c1 | inactive |  |
| COc1ccc2nc(NNC(=O)c3cc(=O)c4ccccc4o3)sc2c1 |  | 19% (inactive) |
| Cc1ccc2cc3c(NC(=O)c4cccnc4)nn(C)c3nc2c1 |  | 18.2% (inactive) |
| O=C1C2CCCN2C(c2ccccc2)N1c1nccs1 (stereo unspecified) |  | 17.1% (inactive) |
| O=C1NN(c2cccc(Br)c2)C(=O)/C1=C\c1ccccc1 | inactive |  |
| CCCCc1cc(=O)oc2cc(OCC(=O)N(CC)CC)c(Cl)cc12 | inactive |  |
| Cc1ccccc1C(=O)NCC(=O)OC(C)C(=O)NC(C)CCc1ccccc1 (stereo unspecified) |  | 5.77% (inactive) |
| CC(C)(C)n1nc2c(c1NC(=O)c1ccc(Br)o1)CS(=O)C2 (stereo unspecified) |  | 9.55% (inactive) |
| O=C(Nc1cccc(OC(F)(F)F)c1)c1ccc(Br)o1 |  | 20.9% (inactive) |
| Cc1cc(C)c2nc(SCC(=O)NCCN3C(=O)CSC3=O)cc(C)c2c1 | inactive |  |
| CCN(CC)CCNC(=O)Cc1c(C(=O)O)n(C)c2ccccc12 |  | 10.8% (inactive) |
| COc1ccc(NC(=O)CN2CCC(C(N)=O)CC2)cc1 |  | 0.68% (inactive) |
| O=c1cc(CO)oc(C(Nc2ccccn2)c2ccc(F)cc2)c1O (stereo unspecified) |  | 16.2% (inactive) |

| Structure (SMILES) | outcome | inhibition |
| --- | --- | --- |
| OCCNc1ccc(Cl)cc1 |  | 6.08% (inactive) |
| O=C(c1ccco1)N1CCN=C1SCc1cccc(Cl)c1 |  | 6.08% (inactive) |
| O=C(c1ccco1)N1CCN(C(=O)c2cn(-c3ccccc3)nc2-c2ccccc2)CC1 |  | 6.6% (inactive) |
| CC(C)(C)c1cc(C(C)(C)C)cc(S(=O)(=O)CCc2ccccn2)c1 |  | 3.41% (inactive) |
| C#CC(=O)N(c1cc(OC)ccc1OC)C(C(=O)NC1CCCC1)c1cccs1 (stereo unspecified) |  | 5.41% (inactive) |
| COc1ccccc1-c1c(C)[nH]n2c(=O)c(Cc3ccccc3)c(C)nc12 | inactive |  |
| CCOC(=O)Nc1nnc(-c2ccccc2OC)s1 |  | 2.73% (inactive) |
| O=C(O)Cn1c(SC2CCCCC2)nc2ccccc21 |  | 0.68% (inactive) |
| Cc1nn(Cc2ccc(Cl)cc2)c(C)c1NC(=O)c1cc(-c2ccc3c(c2)OCO3)on1 | inactive |  |
| Cc1cc(C)cc(NC(=O)CN2CCC(NC(=O)Cc3ccccc3)CC2)c1 | inactive |  |
| CC(C)c1ccc(-c2nc(N3CCCC3)nc3n[nH]c(N)c23)cc1 |  | 3.38% (inactive) |
| N#Cc1ccc(N2CCN(C(=O)c3cccc(F)c3)CC2)c(F)c1 |  | 5.41% (inactive) |
| CC(C)Oc1ccc2ccccc2c1C=O |  | 21.6% (inactive) |
| Cc1cc(C)n2nc(SC(C)C(=O)N3CCCC3)nc2n1 (stereo unspecified) | inactive |  |
| Cc1nc(OCc2ccccc2)c2ccccc2n1 |  | 5.41% (inactive) |
| COc1ccc(CCNCc2ccc(OCc3ccccc3)cc2)cc1 |  | 0.33% (inactive) |
| Oc1ccc(/C=N/N=C/c2ccc(O)c(O)c2)cc1O | inactive |  |
| O=c1cc(CSc2ccccn2)c2ccccc2[nH]1 |  | 6.08% (inactive) |
| Cc1ccnc(N2CCCC(C(=O)Nc3cc(F)ccc3C)C2)n1 (stereo unspecified) |  | 3.67% (inactive) |
| Cn1c(=O)c2c(ncn2CCCNC2=CC(C)(C)CC(=O)C2)n(C)c1=O |  | 0.68% (inactive) |
| N=C1C(c2nc3ccccc3c(=O)[nH]2)=C(O)CN1c1ccccc1 |  | 5.41% (inactive) |
| O=C(Nc1ccc2c(c1)OCCO2)C1CCC1 |  | 4.73% (inactive) |
| C/C(=N\OCC(=O)Nc1ccc2c(c1)OCCO2)c1ccc2c(c1)OCCO2 |  | 3.41% (inactive) |

| Structure (SMILES) | outcome | inhibition |
| --- | --- | --- |
| COc1ccc(-c2cc(C(=O)NCCCn3ccnc3)no2)cc1OC |  | 2.7% (inactive) |
| O=C(CSc1nnc(CCCO)n1-c1ccccc1)NCCc1ccccc1 | inactive |  |
| CCc1ccc(N(C2C=CS(=O)(=O)C2)S(=O)(=O)c2ccc(C)cc2)cc1 (stereo unspecified) | inactive |  |
| O=C(c1cnn2c(C(F)F)cc(C3CC3)nc12)N1CCc2ccccc2C1 |  | 3.41% (inactive) |
| Cc1cc(F)ccc1S(=O)(=O)Nc1ccccc1C(=O)Nc1ccc2[nH]c(=O)[nH]c2c1 |  | 0.68% (inactive) |
| Cc1ccccc1OCC(=O)NN1Cc2ccccc2C1=N |  | 0.68% (inactive) |
| CN(C)CCNC(=O)C(=O)c1c(-c2ccccc2)cc2ccccn12 |  | 3.3% (inactive) |
| CCN1C(=O)c2ccccc2S(=O)c2ccc(C(=O)NC3CC3)cc21 (stereo unspecified) |  | 6.08% (inactive) |
| CCCCC(=O)NCCNC(=O)c1cc(OCC(F)(F)F)ccc1OCC(F)(F)F |  | 2.73% (inactive) |
| CC(C)NC(=O)c1cc(-c2ccco2)nn1-c1ccc(Cl)cc1 |  | 21.7% (inactive) |
| COc1ccccc1NC(=O)N1CCCC1C(=O)NC1CCCCC1 (stereo unspecified) | inactive |  |
| Cc1[nH]c(=O)nc(NN=Cc2ccc(Cl)cc2)c1C(=O)Nc1ccc(Cl)cc1 | inactive |  |
| CN1C(=O)CSc2ccc(NC(=O)NCc3cccnc3)cc21 | inactive |  |
| O=C(Nc1nc2ccc(Cl)cc2s1)C1CCCO1 (stereo unspecified) |  | 6.08% (inactive) |
| Nc1c2c(nc3ccccc13)CCC2 |  | 4.09% (inactive) |
| COc1cc(NC(=O)c2cccs2)c(OC)cc1NC(=O)CCn1nnc2ccccc21 | inactive |  |
| O=C(N/N=C/c1ccc(OC(=O)c2cccs2)cc1)c1cccc(F)c1 |  | 2.7% (inactive) |
| O=C(CS(=O)(=O)c1cn(Cc2ccc(F)cc2)c2ccccc12)N1CCCCC1 | inactive |  |
| O=C(Nc1ccccc1-c1nnn(CC(=O)N2CCc3ccccc3C2)n1)C1CCC1 |  | 8.78% (inactive) |
| CNc1nc(Sc2cccc(C(F)(F)F)c2)cc(C(F)(F)F)n1 |  | 2.7% (inactive) |
| CC(=O)n1nc(-c2ccc(Cl)cc2)nc1NCc1ccco1 |  | 2.05% (inactive) |
| O=C1CSC(c2nn(-c3ccccc3)cc2-c2cc3ccccc3oc2=O)N1Cc1ccco1 (stereo unspecified) |  | 26.4% (inactive) |
| O=C(CCN1C(=O)c2ccccc2C1=O)NCc1ccco1 |  | 2.34% (inactive) |

| Structure (SMILES) | outcome | inhibition |
| --- | --- | --- |
| CC(=O)N1CCCc2cc(S(=O)(=O)N(C)CCC#N)ccc21 |  | 2.7% (inactive) |
| CCOC(=O)c1c(NC(=O)CCN2CCOCC2)sc(C)c1-c1ccccc1 | inactive |  |
| CCc1c(C)[nH]c(=S)c(C#N)c1C |  | 7.5% (inactive) |
| O=C(NCc1ccc(F)cc1)C1CCCN1C(=O)NCc1ccccc1 (stereo unspecified) | inactive |  |
| CCCC(c1nnnn1CC(=O)OCC)N(Cc1cc2c(C)cc(C)cc2[nH]c1=O)C1CCCC1 (stereo unspecified) |  | 16.4% (inactive) |
| O=C(c1ccco1)N1CCN=C1SCc1ccccc1F |  | 6.82% (inactive) |
| Cc1ccccc1S(=O)(=O)Cc1ccc(C(=O)NCCCN2CCC(C)CC2)o1 |  | 2.34% (inactive) |
| O=C(CCCCl)Nc1nc(-c2ccc3c(c2)OCCO3)cs1 |  | 4.12% (inactive) |
| CN(C)C(=O)c1cc(Cl)ccc1Sc1cc(Cl)ccc1Cl |  | 4.77% (inactive) |
| COC(C[C@H]1O[C@@H]1[C@@H](O)COCc1ccccc1)OC | inactive |  |
| N#Cc1nc(Cc2cccc3ccccc23)oc1NCc1ccc(F)cc1 | inactive |  |
| Cc1nc(C(=O)N(C)C)nn1-c1cc(Cl)cc(Cl)c1 |  | 2.05% (inactive) |
| CCC(=O)Nc1nc2ccc(NC(C)=O)cc2s1 | inactive |  |
| CC(C)c1ccccc1N1CC(C(=O)O)CC1=O (stereo unspecified) | inactive |  |
| COc1cc(C2C(C(=O)c3ccco3)=C(O)C(=O)N2c2cc(C)on2)cc(Br)c1O (stereo unspecified) |  | 27.7% (inactive) |
| COc1ccc(/C(O)=C2/C(=O)C(=O)N(c3ccccn3)C2c2ccc(F)cc2)cc1 (stereo unspecified) |  | 9.69% (inactive) |
| O=C(C1CCCC1)N1CCCC(Nc2ccc(F)cc2)C1 (stereo unspecified) |  | 1.67% (inactive) |
| O=C(c1cc(-c2cccs2)on1)N1CCCCC1 |  | 4.73% (inactive) |
| COc1ccccc1N1CCN(C(=O)c2cc(-c3cccs3)on2)CC1 | inactive |  |
